Test results reported in PubChem BioAssay (NCATS).
Results filed as inconclusive are left out. Unless noted, calls follow the shape of the dose curve; as a rule, active = well fitted curve in either direction with a large enough effect (not every such curve was filed as active); inconclusive = small, poorly fitted or top-dose-only effect, or another doubt; inactive = flat fitted curve, though single readings scatter.

Tests used:
[1] = AP1 Signaling Pathway (AID 357); settings: ME-180 AP-1-bla reporter, EGF-induced, beta-lactamase ratio, 5 h; at 17.2 µM (top of the series) unless noted;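 also: ME-180 reporter cells stimulated with EGF at its EC50 level; % is scaled to controls: 0 for no effect and ±100 for the full control effect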
In short: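 Beta-lactamase reporter under AP-1 response element, ME-180 background. Stimulus: EC50 EGF. Compound exposure 5 h, 37 °C. Detection: CCF4, 2.5 h RT, 460/530 nm. Values: AC50 from titration.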

[2] = NFAT Signaling Pathway (AID 444); settings: Jurkat NFAT-bla M1, carbachol, beta-lactamase ratio, 5 h; at 17.2 µM (top of the series) unless noted;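 also: carbachol stimulus at about its EC50 of 1 µM final; % is scaled to controls: 0 for no effect and ±100 for the full control effect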
In short: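 Jurkat cells with NFAT-driven β-lactamase reporter and co-expressed M1 receptor, stimulated with carbachol (final 1 uM, ~EC50), compound titration, 5 h at 37 °C. CCF4 loaded 1 h at RT; 460/530 nm ratio gave %activity and AC50.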

[3] = Stat Signaling Pathway (AID 446); settings: ME-180 SIE beta-lactamase reporter, IL-6 stimulated, 5 h; at 17.2 µM (top of the series) unless noted;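 also: ME-180 cervical cancer cells given 40 pM IL-6 alongside compound; SIE-controlled beta-lactamase reporter measured as 460/530 nm FRET emission ratio; % is scaled to controls: 0 for no effect and ±100 for the full control effect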
In short: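 ME-180 cells carrying a SIE-driven beta-lactamase reporter are stimulated with 40 pM IL-6 for 5 h at 37C in the presence of compound. The 460/530 nm FRET substrate ratio is read after 2.5 h at RT. Data are normalised to 300 pM IL-6 and to 125 nM JAK inhibitor controls.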

[4] = target: Glucocorticoid receptor (Homo sapiens) (UniProt P04150); test: GR-GFP Redistribution (AID 450;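 active = compounds whose dose series gives a full or clear partial fitted curve of increased nuclear translocation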; also: potency is read from the fitted curve at half-maximal effect)
Sequence of Glucocorticoid receptor (Homo sapiens) (P04150 whole entry, looked up): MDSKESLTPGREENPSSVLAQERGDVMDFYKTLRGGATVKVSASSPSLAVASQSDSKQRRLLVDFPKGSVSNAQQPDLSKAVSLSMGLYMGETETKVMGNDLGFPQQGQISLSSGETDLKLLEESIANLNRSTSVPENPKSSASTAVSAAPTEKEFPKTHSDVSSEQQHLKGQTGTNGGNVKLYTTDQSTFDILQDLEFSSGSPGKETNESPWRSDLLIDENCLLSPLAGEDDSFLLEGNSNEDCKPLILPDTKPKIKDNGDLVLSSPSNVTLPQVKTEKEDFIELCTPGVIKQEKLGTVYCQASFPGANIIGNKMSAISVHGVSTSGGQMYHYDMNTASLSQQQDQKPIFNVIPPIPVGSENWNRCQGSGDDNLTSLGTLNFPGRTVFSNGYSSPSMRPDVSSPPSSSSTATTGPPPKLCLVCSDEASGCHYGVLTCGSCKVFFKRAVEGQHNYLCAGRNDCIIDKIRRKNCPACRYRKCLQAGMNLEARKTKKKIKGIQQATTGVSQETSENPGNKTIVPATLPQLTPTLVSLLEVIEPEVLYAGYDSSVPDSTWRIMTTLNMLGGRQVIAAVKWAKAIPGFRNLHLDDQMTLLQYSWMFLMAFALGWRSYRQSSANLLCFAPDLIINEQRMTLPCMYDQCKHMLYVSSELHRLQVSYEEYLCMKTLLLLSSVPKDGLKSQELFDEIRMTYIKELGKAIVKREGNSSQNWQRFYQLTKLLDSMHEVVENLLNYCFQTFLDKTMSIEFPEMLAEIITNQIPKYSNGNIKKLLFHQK

O=C(CN1C(=O)c2ccccc2S1(=O)=O)c1ccccc1
inactive: activity change, negative = inhibition [1] 9.24% | activity change, negative = inhibition [2] -11.7% | activity, negative = inhibition [3] 3.52% | Potency [4] > 20.6 µM

NC(=O)c1cc(-c2ccccc2)nc(Oc2ccccc2)n1
inactive: activity change, negative = inhibition [1] -14.4% | activity change, negative = inhibition [2] -25.9% | activity, negative = inhibition [3] -5.87% | Potency [4] > 20.6 µM

CCOC(=O)C1=C(C)OC(N)=C(C#N)C1c1cc2ccccc2nc1N1CCCCC1 (stereo not given)
inactive: activity change, negative = inhibition [1] -11.2% | activity change, negative = inhibition [2] -20.1% | activity, negative = inhibition [3] 13.8% | Potency [4] > 20.6 µM

COC(=O)c1ccc(OC(=O)c2ccc(OC)c(OC)c2)c(OC)c1
inactive: activity change, negative = inhibition [1] -0.243% | activity change, negative = inhibition [2] -10.5% | activity, negative = inhibition [3] -2.16% | Potency [4] > 20.6 µM

CC1(C)Cc2c(c(-c3ccccc3)nc3[nH][nH]c(=O)c23)CO1
inactive: activity change, negative = inhibition [1] -1.59% | activity change, negative = inhibition [2] -1.86% | activity, negative = inhibition [3] 12.3% | Potency [4] > 20.6 µM

O=C(O)c1ccc(C2CCCCC2)cn1
inactive: activity change, negative = inhibition [1] 12.7% | activity change, negative = inhibition [2] -13.3% | activity, negative = inhibition [3] 15.1% | Potency [4] > 20.6 µM

COn1c(SC2CCCCC2)nc2ccccc2c1=O
inactive: activity change, negative = inhibition [1] -10.8% | activity change, negative = inhibition [2] 7.75% | activity, negative = inhibition [3] -9.6% | Potency [4] > 20.6 µM

Cn1nnnc1SCC(=O)NCC(=O)c1ccccc1
inactive: activity change, negative = inhibition [1] -2.72% | activity change, negative = inhibition [2] 2.64% | activity, negative = inhibition [3] 0.0289% | Potency [4] > 20.6 µM

CC1(c2cnc(Nc3ccccc3)s2)CCC(=O)O1 (stereo not given)
inactive: activity change, negative = inhibition [1] -10.6% | activity change, negative = inhibition [2] -7.05% | activity, negative = inhibition [3] 22.3% | Potency [4] > 20.6 µM

O=C(CCC1CCCC1)N1CCC(N2CCN(c3ccccc3)CC2)CC1
inactive: activity change, negative = inhibition [1] -5.6% | activity change, negative = inhibition [2] -29.5% | activity, negative = inhibition [3] 9.85% | Potency [4] > 20.6 µM

O=S1CCCSC1c1cccnc1 (stereo not given)
inactive: activity change, negative = inhibition [1] 5.36% | activity change, negative = inhibition [2] 9.76% | activity, negative = inhibition [3] 2.7% | Potency [4] > 20.6 µM

CCN(CC)CCN1C(=O)C(O)=C(C(C)=O)C1c1ccc(OC)c(OC)c1 (stereo not given)
inactive: activity change, negative = inhibition [1] 1.74% | activity change, negative = inhibition [2] 3.09% | activity, negative = inhibition [3] -2.04% | Potency [4] > 20.6 µM

S=C(N=Nc1ccccc1)NNc1ccccc1
inactive: activity change, negative = inhibition [1] 7.8% | activity change, negative = inhibition [2] 14% | activity, negative = inhibition [3] -0.775% | Potency [4] > 20.6 µM

COc1ccccc1-c1cc(-c2cc(Cl)ccc2O)n[nH]1
inactive: activity change, negative = inhibition [1] 5.68% | activity change, negative = inhibition [2] 2.8% | activity, negative = inhibition [3] 8.92% | Potency [4] > 20.6 µM

CCC(NC(=O)Nc1cc(OC)c(OC)c(OC)c1)(C(F)(F)F)C(F)(F)F
inactive: activity change, negative = inhibition [1] -13.9% | activity change, negative = inhibition [2] 14.9% | activity, negative = inhibition [3] -1.91% | Potency [4] > 20.6 µM

NS(=O)(=O)c1ccc(-c2ccc(C=NC3CCS(=O)(=O)C3)o2)cc1 (stereo not given)
inactive: activity change, negative = inhibition [1] 19.2% | activity change, negative = inhibition [2] -3.68% | activity, negative = inhibition [3] -5.15% | Potency [4] > 20.6 µM

Cc1nccn1-c1cc(C(C)C)c(C#N)c2nc3ccccc3n12
inactive: activity change, negative = inhibition [1] 0.38% | activity change, negative = inhibition [2] -0.783% | activity, negative = inhibition [3] -0.277% | Potency [4] > 20.6 µM

Cc1nc(N2CCOCC2)c(C#N)c2c1COC(C)(C)C2
inactive: activity change, negative = inhibition [1] 0.635% | activity change, negative = inhibition [2] 2.49% | activity, negative = inhibition [3] 7.32% | Potency [4] > 20.6 µM

CCC(=O)N[C@@H]1CC(C(C)(C)NC(=O)CC)CC=C1C (stereo not given in full)
inactive: activity change, negative = inhibition [1] 8.41% | activity change, negative = inhibition [2] 6.85% | activity, negative = inhibition [3] 0.886% | Potency [4] > 20.6 µM

CC(NC(=O)Nc1nnc(C(F)(F)F)s1)(C(F)(F)F)C(F)(F)F
inactive: activity change, negative = inhibition [1] -3.33% | activity change, negative = inhibition [2] 0.893% | activity, negative = inhibition [3] 0.617% | Potency [4] > 20.6 µM

CCN(CC)CCN1C(=O)C(=O)/C(=C(/O)c2ccc(F)cc2)C1c1ccncc1 (stereo not given)
inactive: activity change, negative = inhibition [1] -7.07% | activity change, negative = inhibition [2] 17.1% | activity, negative = inhibition [3] 1.89% | Potency [4] > 20.6 µM

O=C(O)CCCC(=O)N1CCN(C(c2ccccc2)c2ccccc2)CC1
inactive: activity change, negative = inhibition [1] 1.43% | activity change, negative = inhibition [2] 7.29% | activity, negative = inhibition [3] 0.344% | Potency [4] > 20.6 µM

COc1ccc(C(=O)N2CCC(N3CCN(c4ccccc4)CC3)CC2)cc1OC
inactive: activity change, negative = inhibition [1] 11.1% | activity change, negative = inhibition [2] 20.4% | activity, negative = inhibition [3] -1.54% | Potency [4] > 20.6 µM

COc1ccccc1-n1c(=O)c2c3c(sc2n2c(SC(C)C)nnc12)CCC3
inactive: activity change, negative = inhibition [1] -5.57% | activity change, negative = inhibition [2] -27.1% | activity, negative = inhibition [3] 10.5% | Potency [4] > 20.6 µM

CCOC(=O)c1c(C)n(C)c2ccc(OC)c(NC(=O)CN3CCN(Cc4ccccc4)CC3)c12
inactive: activity change, negative = inhibition [1] -11% | activity change, negative = inhibition [2] -8.48% | activity, negative = inhibition [3] -7.51% | Potency [4] > 20.6 µM
